Hit rate of the full screen: of about 370,000 compounds, about 2,400 (0.65%) were called active. Shown is part of a subset that was picked to be rich in actives. A number with no mark means an inactive call.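 The calls were made as follows: active = inhibition above the screen-wide mean plus 3 SD (cut at about 13% in these data); inactive = the rest.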
System: HIV-1 integrase (with human LEDGF/p75)
Test: blockers of LEDGF/p75-dependent integrase strand transfer – biochemical, TR-FRET, high throughput, primary screen (AID 743269);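 also: signal is the Cy5 over europium emission ratio at 671 and 618 nm; 0% = plate median of compound wells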
Conditions: TR-FRET IN-LEDGF/p75 DNA integration, Eu/Cy5; at 3.7 µM; hits give high values

| SMILES | inhibition |
| --- | --- |
| Cc1cc(=O)n2[nH]c(-c3sccc3-n3c(C)ccc3C)cc2n1 | 55.6% (active) |
| COc1ccc(C2CC=C(C(=O)O)C(c3ccccc3F)N2S(=O)(=O)c2ccc(C)cc2)cc1OC (stereo not given) | -2.7% |
| CCc1ccc(CN(C)C(C)C(=O)Nc2ccc(S(=O)(=O)N3CCCC3)cc2)cc1 (stereo not given) | -3.86% |
| COC(=O)/C(C#N)=C/c1occc1C | 1.63% |
| O=C(CN(C(=O)c1csnn1)c1ccc(Br)cc1)NC1CCCC1 | 1.56% |
| COc1ccc(CN2C(=O)N3Cc4cc(OC)ccc4C3CS2(=O)=O)cc1 (stereo not given) | 0.03% |
| CCN(CC)CCCC(C)n1c2nc(=O)[nH]c(=O)c-2nc2cc(Cl)ccc21 (stereo not given) | 19.5% (active) |
| C=C1c2c(Cl)ccc(O)c2C(O)=C2C(=O)[C@]3(O)C(O)=C(C(N)=O)C(=O)[C@@H](N(C)C)[C@@H]3[C@@H](O)C12 (stereo not given in full) | 68% (active) |
| O=C1CC(c2ccc3c(c2)OCO3)N=C2N(CC3CC3)C/C(=C/c3ccccc3)N12 (stereo not given) | -0.65% |
| COc1ccc(/C=C2\CC3(OC(C)=O)CCCN2C3)cc1 (stereo not given) | -2.77% |
| O=C(Nc1ccc(Br)cc1)OCCN1C(=O)CCC12CCC(c1ccccc1)CC2 (stereo not given) | -0.45% |
| CCN(CC)CCOc1ccc2c(c1)C(=NNC(=O)c1ccccn1)c1cc(OCCN(CC)CC)ccc1-2 | 19.1% (active) |
| O=C(N/C(=C\c1ccc(O)cc1)C(=O)N1CCCCC1)c1ccccc1 | 3.65% |
| CC1(OC(=O)C2CCCC2)C(=O)C=C2C=C(c3ccc(C#N)cc3)OC=C2C1=O (stereo not given) | 13.4% (active) |
| COc1ccc(CNC(=O)C(C)NCc2ccccc2Cl)cc1 (stereo not given) | -0.38% |
| O=C(N1CCOCC1)N1CC[C@H]2[C@H](CCCN2Cc2ccc(F)cc2)C1 | 3% |
| Cc1ccc(S(=O)(=O)N2CCN(C)CC2)cc1C(=O)NC1CCCCC1 | 2.41% |
| O=C(CN(C(=O)c1nsc(Cl)c1Cl)c1cccc(F)c1)NC1CCCC1 | -3.15% |
| CCOC(=O)N1CCN(C(=O)C[C@@H]2C(=O)N(CCc3ccc(Cl)cc3)C3=CCCC[C@]32C(=O)OCC)CC1 | -0.28% |
| Cc1nc(CNc2ncnc3ccc(-c4ccc5c(c4)OCO5)cc23)cs1 | -1.03% |
| COC(=O)C1CN(Cc2ccc(F)cc2)CCS(=O)(=O)N1Cc1ccc(Cl)cc1 (stereo not given) | -0.83% |
| COC(=O)[C@H](C(C)C)N(CCc1cn(Cc2ccccc2)nn1)S(=O)(=O)c1ccc(F)cc1Br | -1.7% |

| SMILES | inhibition |
| --- | --- |
| O=C(CSc1nc2ccccc2n1Cc1ccccc1Cl)N/N=C\c1c[nH]c2ccccc12 | 5.76% |
| CN(C)c1ccc(N/C=C/C(=O)C(F)(F)F)cc1 | 51% (active) |
| CC(CCN1CCC(C(O)(c2ccccc2)c2ccccc2)CC1)Oc1ccc(Cl)cc1 (stereo not given) | -0.76% |
| CCOC(=O)C1(Cc2ccccc2)CCN(Cc2cn(C(C)=O)c3ccccc23)CC1 | -1.3% |
| C=CCN1C(=O)[C@@H](CC(=O)N2CCN(C(=O)c3ccco3)CC2)[C@]2(C(=O)OC)CCCCC=C12 | -3.78% |
| Cc1ccc(NC(=S)NNC(=O)CSc2nnc(SCc3ccccc3Cl)s2)cc1 | 3.99% |
| O=C(COC(=O)c1cc(S(=O)(=O)N2CCOCC2)ccc1F)NC1CC1 | 1.33% |
| COc1ccc(-n2nc(C(=O)NCC(=O)N3CCCCCC3)c3ccccc3c2=O)cc1Cl | -4.29% |
| CC(=O)Nc1nc2ncccn2c1-c1ccc(C(F)(F)F)cc1 | 4.33% |
| O=C(Nc1ccc(F)cc1)c1cccnc1N1CCOCC1 | 1.85% |
| COc1ccc(S(=O)(=O)/N=C2\C=C(NS(=O)(=O)c3ccccc3)C(=O)c3ccccc32)cc1 | 15.6% (active) |
| C[C@H]1[C@H](NC(=O)c2cccc(N(C)C)c2)CC[C@@]23CCCN2C(=O)CCC[C@@H]13 | -2.54% |
| CCOc1ccc(CN2CCN(Cc3ccc(C)o3)CC2CCO)cc1 (stereo not given) | -3.16% |
| CCCCC(=O)N[C@@H]1CC[C@@]23CCCN2C(=O)CCC[C@H]3[C@H]1C | 0.47% |
| C=CCn1c2ccccc2c2nnc(SC(CC)C(=O)Nc3nc(C)c(C(=O)OCC)s3)nc21 (stereo not given) | -2.02% |
| CC(C)CNC(=O)COC(=O)/C=C/c1ccco1 | 0.15% |
| C=CC1=C(C(=O)O)N2C(=O)[C@@H](NC(=O)/C(=N/OCC(=O)O)c3csc(N)n3)[C@H]2SC1 | 63.4% (active) |
| O=C(Nc1cc(Cl)cc(Cl)c1)OCCN1CCCC12CCC(c1ccccc1)CC2 (stereo not given) | -0.23% |
| COC(=O)[C@@]12CCCCC3=C1N(CCC3)C(=O)[C@H]2CC(=O)NCc1cccc2ccccc12 | 0.3% |
| CC1CN(/C=C/C(=O)C(F)(F)F)CC(C)O1 (stereo not given) | 1.92% |
| CCC(=O)c1c(CC)c2n3c1=CC[C@H]3CC(Br)C=2 (stereo not given in full) | -2.29% |
| NS(=O)(=O)c1ccc(CCNC(=O)CN2C(=O)c3ccccc3S2(=O)=O)cc1 | 4.15% |

| SMILES | inhibition |
| --- | --- |
| Cc1cccc(C(=O)Nc2c(-c3ccc(F)cc3)nc3ncccn23)c1 | 1.19% |
| COc1ccc(C2C(C#N)=C(N)Oc3n[nH]c(C)c32)cc1CN1CCN(c2ccc(F)cc2)CC1 (stereo not given) | 6.04% |
| COC(=O)c1cc(N2CCNCC2)nc2ccccc12 | -3.62% |
| Cn1c(SCc2nc3ccccc3s2)nnc1-c1ccc2c(c1)OCO2 | 14.7% (active) |
| COc1ccc(-c2cc(-c3nnc(SCc4ccc([N+](=O)[O-])cc4)n3N)[nH]n2)cc1 | -1.38% |
| O=C(c1cccc(C(F)(F)F)c1)N1CC[C@H]2[C@H](CCCN2Cc2cc(F)cc(F)c2)C1 | 86.5% (active) |
| O=C(Nc1cccc(Cl)c1)OC1CC2CC1[C@H]1CCCCN1[C@H]2Cc1ccccc1 (stereo not given in full) | -1.12% |
| O=C(Nc1ccccc1F)c1ccccc1-c1ccccc1 | -1.52% |
| c1ccc(C2=Nc3cccc4cccc(c34)N2)cc1 | 15.3% (active) |
| CCOc1ccc(Oc2c(Cl)cnn(-c3ccc(C)cc3)c2=O)cc1 | -2.65% |
| CCN(C(=O)COC(=O)CCC(=O)c1cccs1)C1CCCCC1 | 9.09% |
| Cc1cc(=O)[nH]c(SCC(=O)Nc2ccc(F)cc2F)n1 | -4.09% |
| O=C(NCC1COc2ccccc2O1)c1ccc(NC(=O)c2cc(F)ccc2F)cc1 (stereo not given) | -2.1% |
| O=C1OC(/C=C/c2ccccc2)=NC/1=C/c1ccco1 | 23.8% (active) |
| COc1ccc(-n2c(SCC(=O)Nc3ccc4cn[nH]c4c3)nnc2-c2cccnc2)cc1 | -0.62% |
| CSc1ccc(-c2c(C#N)c(N)nc3c2c(C)nn3-c2ccccc2)cc1 | -1.93% |
| Cc1csc(=O)n1CCC(=O)OCC(=O)Nc1ccc(N2CCOCC2)cc1 | 1.07% |
| O=S1(=O)c2ccc(Br)cc2OC[C@H](Cc2ccccc2)N1Cc1cn(Cc2ccccc2)nn1 | -5.3% |
| CCCCNC(=O)OC1CC2CC1[C@H]1CCCCN1C2=O (stereo not given in full) | 25.4% (active) |
| COC(=O)C[C@H]1CC[C@H]2[C@H](COc3ccc(NC(=O)C4CC4)cc3C(=O)N2C)O1 | 2.4% |
| COC(=O)c1cc(S(=O)(=O)N2CCN(C(=O)C3CCCO3)CC2)cn1C (stereo not given) | 8.59% |
| Cc1ccc(C(=O)OC(C)CN2CCOCC2)cc1 (stereo not given) | 57.5% (active) |

| SMILES | inhibition |
| --- | --- |
| O=C(OCC(=O)N1CCN(c2ccccc2)CC1)c1ccc([N+](=O)[O-])s1 | 16.4% (active) |
| O=C(CSc1nc2c(c(=O)[nH]1)CCCC2)N1CCCCC1 | 3.68% |
| COC(=O)C1CN(CCc2ccccc2)CCS(=O)(=O)N1Cc1cccc(Cl)c1 (stereo not given) | 0.85% |
| C[C@@H]1COc2cccc(N3CCCC3)c2S(=O)(=O)N1C | -1.59% |
| Cc1ccc(S(=O)(=O)N[C@H](CO)C(C)C)cc1 | 4.45% |
| CCC(c1ccc(NC(=O)OC(C)(C)C)cc1)c1cc(OC)cc(OC)c1 (stereo not given) | -0.14% |
| CN(C)c1ccc(C(CC(=O)O)C(=O)O)cc1 (stereo not given) | 18.1% (active) |
| COc1cccc(CNC(=O)CNS(=O)(=O)c2ccc3nc(C)sc3c2)c1OC | 2.85% |
| Cc1cc(C)nc(NC(=S)N2CCN(c3ccc(C(F)(F)F)cn3)CC2)c1 | 4.81% |
| O=C(NC1CCCC1)C1CSCCS(=O)(=O)N1Cc1ccccc1 (stereo not given) | 0.83% |
| O=C(CSc1nnc(COc2ccccc2)n1-c1ccc(Cl)cc1)Nc1ccc2c(c1)OCO2 | -1.91% |
| Cc1cc(=O)oc2c3c(cc(OCC(=O)N[C@H](C(=O)O)c4ccccc4)c12)OC(C)(C)CC3 | 18.2% (active) |
| COc1ccccc1C(=O)CSc1nnc(-c2ccccn2)n1-c1ccccc1 | -0.35% |
| CC(=O)Nc1ccc(NC(=O)CSc2nnc(COc3ccccc3C)n2CC2CCCO2)cc1 (stereo not given) | -8.13% |
| CCn1c2ccccc2c2cc(NC(=O)CSc3nnc(-c4ccccc4)n3-c3ccc(C)cc3)ccc21 | 0.64% |
| Oc1ccc(N=Cc2sc3ccccc3c2Cl)cc1 | 27.5% (active) |
| O=C(CCCCCN1C(=O)C2C3C=CC(C3)C2C1=O)Nc1ccccn1 (stereo not given) | 1.71% |
| CCN(CC)C(=O)CC[C@H]1CC[C@]2(CCCN(Cc3ccc(Cl)cc3)C2)O1 | 3.81% |
| COc1ccc([C@H]2OC(=O)C[C@H]2C(=O)N2CCN(c3ccccc3F)CC2)cc1OC | 1.9% |
